From the supplement of paper PMC11417369 come the findings set out here.

± gives the standard deviation of the averaged measurements. Whole data set: some 25,000 sequences, median “ln(normalized median fluorescence intensity)” near 10, cut for the highest 2% near 12. What follows is part of a selection rich in the highest values, with near analogues and random picks from the rest.

In this experiment the test system is PfAP2-G AP2 domain (GST-tagged). The experiment is described as follows: gcPBM binding intensity (ln(normalized median fluorescence intensity)); higher = stronger DNA binding. The method, boiled down:
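In this array assay, P. falciparum DNA-binding domains with a GST tag, expressed in E. coli, were applied for 1 h to primer-extended double-stranded 36-bp intergenic genomic probes and negative controls on an Agilent 4 × 180k array. Bound protein was visualised with Alexa488 anti-GST antibody at 488 nm. Binding intensity is the highest Masliner-normalised natural-log median intensity across replicate spots of either probe orientation.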
On to “TTTTTTTTTTTTTTATGTACATATATATATTTTATT [XGTACX_site6915]”, for which the “gcPBM binding intensity (ln)” value worked out at 11.2 ± 0.98. As for “AATGTAAAATATAAATGTACATATATATATATATAT [XGTACX_site5071]”, the figure is 11 ± 0.45; as for “TAGTATTAAAATATTTGTACTTATATGTATTATATA [XGTACX_site538]”, 11 ± 0.69.

For the sequence “TAAATAAAAATACAGTGTACTTTTTTCTATTTAAAA [XGTACX_site3288]”, the “gcPBM binding intensity (ln)” value was 11.7 ± 1.2. In the case of “TATACGCATATTTTTACACACATATTTTTTCATATA [CACACA_site2546]”, the “gcPBM binding intensity (ln)” value was 10.02 ± 0.049.

As to “AAAATATATATATATATATATATATGTATACTCCTA [XGTACX_negctrl_site312]”, the “gcPBM binding intensity (ln)” value turned out to be 10 ± 0.29. As for “TAAGAAATAAATAGTACACACATAGACACCCACCCA [CACACA_site8429]”, the figure is 11.7 ± 0.8.

On to “AAAAATATTAAAAGGCGTACAATACCTGTATGCAAC [XGTACX_site6069]”, for which the “gcPBM binding intensity (ln)” value turned out to be 11.6 ± 1. As for “TATATTTAACATACTTTTTTTTTTTTTTTTTTTTTT [CACACA_negctrl_site938]”, the figure is 10.9 ± 0.45. For “CTTTATAATATTTGTTGTACACAAATATAACATATT [XGTACX_site709]”, the “gcPBM binding intensity (ln)” value was 11.6 ± 1.1.

For the sequence “TTATTAAAACAAAATGTACACACATATAATTTAATG [CACACA_site8193]”, the “gcPBM binding intensity (ln)” value came to 11.3 ± 0.73. As for “ATTCTTTTATTTAGTAGTACATTTGTATTTTATTCA [XGTACX_site5790]”, the “gcPBM binding intensity (ln)” value is 11.5 ± 0.95. As for “TATACATTTTTATAAAGTACACAAAAATAAATATAA [XGTACX_site1647]”, the figure is 11.5 ± 0.95; as for “TGGAATAATACGCGTACACACATATATATATTAATA [CACACA_site131]”, 11.8 ± 0.97. Take “TTAAAATTAAAAATGCGTACACATATACATAAAAAA [XGTACX_site1915]”: the “gcPBM binding intensity (ln)” value was found to be 11.7 ± 1. As for “AATCAAAAAAAATGTTGTACGCCTAATTATAATTAA [XGTACX_site8906]”, the figure is 11.6 ± 0.8; as for “AAAAAAAAAAGAAAAAGTACATACATACATATATAT [XGTACX_site6405]”, 11.3 ± 0.83; as for “AATTATAATAATAATAGTACATAAGTATATAAATAA [XGTACX_site2400]”, 11 ± 0.62.

On to “AAATTATTTCTTTGCGCATGTAGCTTTTATACTATT [TGCATGCA_site819]”, for which the “gcPBM binding intensity (ln)” value stood at 9.98 ± 0.16. As for “GGAAACCTTTTTTTTACACACAATATATTAAGACTT [CACACA_site4899]”, the “gcPBM binding intensity (ln)” value is 9.86 ± 0.014. For the sequence “GCTTAATACAGAATAACACACAAAATAAATAAATAA [CACACA_site4041]”, the “gcPBM binding intensity (ln)” value worked out at 10 ± 0.12.

In the case of “TAAAATATACAAATTTGTACATATATATGTATGTAT [XGTACX_site1127]”, the “gcPBM binding intensity (ln)” value was found to be 10.9 ± 0.38. As for “ATAGGCAAAAAGTGTACACATTCATTTATATAAATA [CACACA_site4480]”, the figure is 11.7 ± 0.79. As for “TTCAATATACATATGTGTACTAAAATAAATAGAAAA [XGTACX_site5708]”, the figure is 11.3 ± 0.83. Consider “ATGGACAAGTTAAACGCACACAAATATATACACCCA [CACACA_site8478]”, for which the “gcPBM binding intensity (ln)” value was determined as 10.6 ± 0.39. As to “ACGGATTAAAAAATGTGTACGCACAAAAAAAAAAAT [XGTACX_site8259]”, the “gcPBM binding intensity (ln)” value was determined as 11.7 ± 0.97. As for “TGTATTATTAATATTTGTACGTAATAATAAAAACAT [XGTACX_site3716]”, the figure is 11.5 ± 1; as for “ATATGTTACTTTACATAAAGAAGAAGAAGAAGAAAA [CACACA_negctrl_site985]”, 9.805 ± 0.064; as for “AAAAAAAAAAGGTGTACATGCAAAATAAATTCTTAA [TGCATGCA_site556]”, 11.6 ± 1.1. As for “CAAACCCACCAACACACACACACAAAAATGATTAAA [CACACA_site2432]”, the figure is 10.2 ± 0.35; as for “TTCTTTATTTTTTCTACACACATTATATATTCAAAG [CACACA_site5866]”, 10.12 ± 0.099; as for “AAAAAAAAAAAAAAGAGTACACAGACGTTCAAAGGT [XGTACX_site7566]”, 11.7 ± 0.77.

On to “TTGTGTCATATATTTTGTAATCAAAATAATTTTATT [TGCATGCA_negctrl_site307]”, for which the “gcPBM binding intensity (ln)” value turned out to be 10.1 ± 0.37.

As for “ACATATATTTCAAAGTGTACGCACAATTTTTTTTAC [XGTACX_site6166]”, the “gcPBM binding intensity (ln)” value came to 11.7 ± 1. Regarding “ATAAATACTTTTTGGTGTACACTTTTAAATGAAAAA [XGTACX_site3042]”, the “gcPBM binding intensity (ln)” value amounted to 11.8 ± 1. Consider “ATTATTAAAATGATATGTACGCACATAATATACATA [XGTACX_site3236]”, for which the “gcPBM binding intensity (ln)” value came out at 11.6 ± 0.94. Take “TAAAGGTAGATATATTGTACATACACACCTATATAA [XGTACX_site6865]”: the “gcPBM binding intensity (ln)” value came out at 10.9 ± 0.45. Turning to “GGGGGGGGAGGGTGAATACACACGTAATAATCATAA [CACACA_site1716]”, the “gcPBM binding intensity (ln)” value is 11.6 ± 0.94. With “TTCTTTTTAAATATACTAATTATGTATAAAACAGAA [GTGCAC_negctrl_site131]”, the “gcPBM binding intensity (ln)” value was 9.94 ± 0.23.

For “TAAAAATGGGAGGGGTGTACTACACAATAAAATTAT [XGTACX_site5641]”, the “gcPBM binding intensity (ln)” value stood at 11.6 ± 0.95. In the case of “ATTTTTTTTTTTATGTGTACATATATTTTTTTAATT [XGTACX_site7921]”, the “gcPBM binding intensity (ln)” value was 11.6 ± 0.97. With “ATATATATTATATGCACACTAATAAGACTATTTAAA [CACACA_site3554]”, the “gcPBM binding intensity (ln)” value is 10.1 ± 0.23. As for “ATATTTATATATATATGTACATATGTGTGTTTTTAT [XGTACX_site3956]”, the figure is 10.9 ± 0.51. As for “ATAAATGAAAAAAAGCGTACATATAAAAAAATATAT [XGTACX_site5063]”, the figure is 11.6 ± 1; as for “ATAAATAATTGTAGTTGTACATGATATTTTTATTAC [XGTACX_site550]”, 11.1 ± 0.63.
